Experimental data reported in PubChem BioAssay (NCATS).
“And” between values parts separate entries of the source, which are not always exact repeats. Identical values can stand only once. Results filed as inconclusive are left out. Where a call stands in place of a potency, no number is given. The source holds several records for some structures; these can differ, active in one and inactive in another. The source made the active and inactive calls. Calls come from the whole dose curve; as a rule, active = well fitted curve in the direction sought with a large enough effect; inconclusive = small, poorly fitted or top-dose-only effect, or another doubt; inactive = no such curve, though single readings can be large; an effect the other way counts as inactive or inconclusive.

What was measured:
Papain (Carica papaya) = Papain (Carica papaya) (UniProt P00784); experiment: Primary qHTS assay for inhibitors of the protease papain (AID 1645873);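 note: papain turnover of Z-FR-AMC read as the AMC fluorescence gain over 10 min; series mostly up to about 50 µM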
[1] = molecular target: N-terminal Xaa-Pro-Lys N-methyltransferase 1 (Homo sapiens) (UniProt Q9BV86); experiment: Confirmatory qHTS for Inhibitors of N-terminal methyltransferase 1 (NTMT1): MTaseGlo Assay (AID 1645874); note: potency is the fitted concentration of half-maximal effect; nearly all actives have a fitted effect of over 65% in size
Outline: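 Compounds are incubated with 125 nM NTMT1 and 100 uM SAM for 15 min before the SPKRIA peptide (1 uM) starts a 30 min room-temperature methylation. SAH is measured by coupled luciferase luminescence and curves fitted to a Hill equation.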

[2] = Primary qHTS for small molecule stabilizers of the endoplasmic reticulum resident proteome: Secreted ER Calcium Modulated Protein (SERCaMP) assay (AID 1508630); note: potency is the fitted concentration of half-maximal effect
Outline: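 GLuc-SERCaMP-expressing SH-SY5Y cells, pretreated 16 h with compound, are challenged with thapsigargin to empty ER calcium stores; after 4 h, coelenterazine is added directly to the medium and luminescence is imaged.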

[3] = Primary qHTS for inhibitors of nuclear receptor binding SET domain protein 2 (NSD2) in an isogenic RCH-ACV NSD2 p.E1099K mutant (9B) (AID 1645876); note: nearly all actives have a fitted effect of over 70% in size; note: potency is the fitted concentration of half-maximal effect
[4] = Primary qHTS for inhibitors of nuclear receptor binding SET domain protein 2 (NSD2) in an RCH-ACV wild type WT cells (2C) (AID 1645877); note: nearly all actives have a fitted effect of over 70% in size; note: potency is the fitted concentration of half-maximal effect

Sequence of N-terminal Xaa-Pro-Lys N-methyltransferase 1 (Homo sapiens) (Q9BV86 whole entry, looked up): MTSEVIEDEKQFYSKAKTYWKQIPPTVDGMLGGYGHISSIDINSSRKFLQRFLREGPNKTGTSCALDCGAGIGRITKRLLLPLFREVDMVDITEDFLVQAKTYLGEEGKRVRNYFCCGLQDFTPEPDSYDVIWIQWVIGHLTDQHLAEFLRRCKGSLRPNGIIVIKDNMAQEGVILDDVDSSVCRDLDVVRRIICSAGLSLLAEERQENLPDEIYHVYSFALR
Sequence of Papain (Carica papaya) (P00784 whole entry, looked up): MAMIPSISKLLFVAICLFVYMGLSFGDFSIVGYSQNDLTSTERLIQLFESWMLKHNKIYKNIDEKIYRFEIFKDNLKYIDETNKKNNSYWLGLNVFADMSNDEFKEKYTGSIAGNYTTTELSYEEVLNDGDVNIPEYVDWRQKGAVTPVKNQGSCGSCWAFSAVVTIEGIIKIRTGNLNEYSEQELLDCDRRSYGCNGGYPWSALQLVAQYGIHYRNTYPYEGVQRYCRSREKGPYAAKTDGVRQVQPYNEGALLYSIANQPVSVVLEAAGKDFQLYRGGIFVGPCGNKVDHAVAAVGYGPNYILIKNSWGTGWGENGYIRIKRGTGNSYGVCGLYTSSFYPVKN

Structure (SMILES) | outcome (Papain (Carica papaya)) | Potency [1] | Potency [2] | Potency [3] | Potency [4]
C=CCc1cccc(C=NNC(=O)CN2CCN(Cc3ccccc3)CC2)c1O | inactive |  |  |  | 
Nc1[nH]nc2nnc(-c3c(-c4ccccc4)nn4ccccc34)cc12 |  | 11.2 µM (active) |  |  | 
COC(=O)Nc1ccc(-c2nc(N3CCOCC3)c3cnn(C4CCN(C(=O)OC)CC4)c3n2)cc1 |  |  | inactive | 1.05 µM (active) | 0.742 µM (active)
CO[C@@H]1C(N(C)C(=O)c2ccccc2)C[C@H]2O[C@]1(C)n1c3ccccc3c3c4c(c5c6ccccc6n2c5c31)C(=O)NC4=O (some centres not stated) |  |  | inactive | 1.66 µM (active) | 1.32 µM (active)
CCC[C@H](Nc1nc(-c2ccc(NC(=O)NCC)c(OC)c2)ncc1C)c1cccnc1 |  |  | inactive | 0.0263 µM (active) | 0.0372 µM (active)
O=C(O)CCC=CCC[C@@H]1[C@H](N2CCCCC2)[C@@H](O)C[C@@H]1OCc1ccc(-c2ccccc2)cc1 |  |  | inactive | inactive | inactive
CC(NCCc1ccc(O)cc1)C(O)c1ccc(O)cc1 (configuration not stated) |  |  | inactive | inactive | inactive
Cc1ccc(NC(=O)c2ccc(CN3CCN(C)CC3)cc2)cc1Nc1nc(-c2cccnc2)cs1 |  |  | inactive | 14.6 µM (active) and 14.8 µM (active) | 18.4 µM (active) and 14.8 µM (active)
CCn1c(-c2nonc2N)nc2cncc(CNC3CCNCC3)c21 |  |  | inactive | 12.9 µM (active) | 11.5 µM (active)
CC(C)(F)C[C@H](N[C@@H](c1ccc(-c2ccc(S(C)(=O)=O)cc2)cc1)C(F)(F)F)C(=O)NC1(C#N)CC1 |  |  | inactive | inactive | inactive
CCC(=O)N1CCN(c2ccc(-n3c(=O)ccc4cnc5ccc(-c6cnc7ccccc7c6)cc5c43)cc2C(F)(F)F)CC1 |  |  | inactive | 13.3 nM (active) and 12.9 nM (active) | 13.3 nM (active) and 20.4 nM (active)
CN[C@@H]1CN(c2ccc3c(=O)c(C(=O)O)cn(-c4nccs4)c3n2)C[C@@H]1OC |  |  | inactive | 0.102 µM (active) | 0.0645 µM (active)
OC(c1cc(C(F)(F)F)nc2c(C(F)(F)F)cccc12)C1CCCCN1 (configuration not stated) |  |  | inactive | 11.8 µM (active) | 13.2 µM (active)
Cc1cc2c(cc1C1(c3ccc(C(=O)O)cn3)CC1)C(C)(C)CCC2(C)C |  |  | inactive | inactive | inactive
CN1CCN(c2cccc(Nc3nc4c(-c5ccc(S(C)(=O)=O)cc5)cccn4n3)c2)CC1 |  |  | inactive | 2.06 µM (active) and 5.9 µM (active) | 1.63 µM (active) and 8.33 µM (active)
C[C@@]1(C(=O)Nc2ccc(F)nc2)CCCN1c1nc(Nc2cc(C3CC3)[nH]n2)c2cccn2n1 |  |  | inactive | 2.95 µM (active) | 2.63 µM (active)

Structure (SMILES) | outcome (Papain (Carica papaya)) | Potency [1] | Potency [2] | Potency [3] | Potency [4]
CN1c2ccccc2C(=O)N2CCc3c([nH]c4ccccc34)C21 (configuration not stated) |  |  | inactive | 2.09 µM (active) | 1.32 µM (active)
O=C1NC(=O)C(c2cnc3ccccn23)=C1c1cn2c3c(cccc13)CN(C(=O)N1CCOCC1)CC2 |  |  | inactive | 0.0148 µM (active) | 0.0148 µM (active)
CN1CCN2c3ncccc3Cc3ccccc3C2C1 (configuration not stated) |  |  | inactive | inactive | inactive
CC(C)C[C@H](NC(=O)c1cc2ccccc2s1)C(=O)N1CCN(C(=O)[C@H](CO)NS(=O)(=O)c2ccc(Cl)cc2Cl)CC1 |  |  | 23.7 µM (active) | 23.5 µM (active) | 20.9 µM (active)
O=C(Nc1cccc(Cl)c1)Nc1ncc(CCNc2ncnc3ccsc23)s1 |  |  | inactive | 1.86 µM (active) | 0.0295 µM (active)
Cc1c(C(=O)Nc2ccc(N3C[C@@H](C)O[C@@H](C)C3)nc2)cccc1-c1ccc(OC(F)(F)F)cc1 |  |  | inactive | inactive | inactive
NCC1CCC(C(=O)O)CC1 (configuration not stated) |  |  | inactive | inactive | inactive
COc1ccc2nc3cc(Cl)ccc3c(Nc3cc(CN4CCCC4)c(O)c(CN4CCCC4)c3)c2n1 |  |  | inactive | 2.95 µM (active) | 2.95 µM (active)
Nc1ncnc2c1ncn2[C@@H]1O[C@H](CO)[C@@H](O)[C@@H]1O |  |  | inactive | 16.6 µM (active) | 16.6 µM (active)
Cc1ccc(S(=O)(=O)Nc2nc3ccccc3nc2Nc2ccc3nsnc3c2)cc1 |  |  | inactive | inactive | 14.6 µM (active) and inactive
CCN(CC)CCCCNc1nc2cc(Cl)c(Cl)cc2nc1-c1ccc(-c2cccs2)s1 |  |  | inactive | 7.42 µM (active) | 7.42 µM (active)
C=CC(=O)Nc1cccc(Sc2nc(Nc3ccc(N4CCN(C)CC4)cc3)ncc2Cl)c1 |  |  | inactive | 2.9 µM (active) and 2.95 µM (active) | 2.3 µM (active) and 2.63 µM (active)
COc1nc(C)cnc1NS(=O)(=O)c1cccnc1-c1ccc(-c2nnco2)cc1 |  |  | inactive | inactive | inactive
CCOc1ccccc1N=Nc1c(C)[nH]n(-c2nc(-c3ccccc3)cs2)c1=O |  |  | inactive | inactive | inactive
Nc1nc(Cl)nc2c1ncn2[C@@H]1O[C@H](CO)[C@@H](O)[C@H]1F |  |  | inactive | 0.0231 µM (active) | 0.0206 µM (active)
N#Cc1ccc(Oc2ccc3c(c2)COB3O)cc1 |  |  | inactive | 5.9 µM (active) | 6.61 µM (active)
